From PubChem BioAssay (NCATS)
Records with an inconclusive call do not appear. Entries that show only a call come without a potency. The source made the active and inactive calls. Calls come from the whole dose curve; as a rule, active = well fitted inhibition curve with a large enough effect; inconclusive = small, poorly fitted or top-dose-only effect; inactive = flat fitted curve, though single readings scatter.

The compounds below were run against Glutathione peroxidase 1 (Homo sapiens) (UniProt P07203) (assay: Primary qHTS Assay for Inhibitors of Recombinant Selenoprotein Glutathione Peroxidase 1 (GPX1) (AID 1845191; note: nearly all actives have a fitted effect of over 65% in size)). Settings: recombinant GPX1, GR-coupled NADPH fluorescence, 15 min; series mostly up to 48.8 µM.
Sequence of Glutathione peroxidase 1 (Homo sapiens) (P07203 whole entry, looked up): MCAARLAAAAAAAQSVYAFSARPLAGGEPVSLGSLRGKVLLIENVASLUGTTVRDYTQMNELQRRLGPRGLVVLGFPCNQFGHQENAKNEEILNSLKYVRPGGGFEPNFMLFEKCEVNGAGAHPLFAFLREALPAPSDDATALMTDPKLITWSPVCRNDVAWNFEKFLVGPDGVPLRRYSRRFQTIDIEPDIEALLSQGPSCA
In short: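 Recombinant GPX1 (10 nM final) was preincubated with compound for 30 min at room temperature, then reacted with 1 mM GSH, 0.5 mM CHP, 0.5 mM NADPH and 100 nM glutathione reductase; NADPH fluorescence (340/450 nm) was read at 0 and 15 min.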
Potency is the fitted concentration of half-maximal effect.

Question: With `O=C(c1cccc(Br)c1)N1CCC(N2CCCC2)CC1` as the compound, how does the Potency read?
Answer: inactive

Question: How did the Potency turn out when `COc1ccc(-c2cc(-c3ccc4c(c3)NC(=O)CO4)nc3c2COc2ccc(C)cc2-3)cc1` was run?
Answer: inactive

Question: How did the Potency turn out when `Cc1cc(-c2nc3ncccc3o2)ccc1NC(=O)COc1ccc(C(C)(C)C)cc1` was run?
Answer: inactive

Question: For `CCc1ccc(Nc2c(F)c(F)cc(F)c2F)c(CC(=O)O)c1`, which Potency is on record?
Answer: inactive

Question: With `O=C1NC(=O)/C(=C/c2ccc3c(c2)OCO3)S1` as the compound, how does the Potency read?
Answer: inactive

Question: How did the Potency turn out when `Cn1c(/C=C/C(=O)NO)ccc1/C=C/C(=O)c1cccc(F)c1` was run?
Answer: inactive

Question: `CC(C)(O)CNc1ncc(-c2ccnc(Nc3ccnc(Cl)c3)n2)c(CC2CC2)n1` was tested. Which Potency did it give?
Answer: inactive

Question: How did the Potency turn out when `COc1ccccc1Nc1nc(-c2sc(NC(C)=O)nc2C)cs1` was run?
Answer: 20.2 µM (active)

Question: With `Cn1c(=O)oc2ccc(C(=O)N[C@H](C3CCNCC3)C3CC(O)C3)cc21` (some centres undefined) as the compound, how does the Potency read?
Answer: inactive

Question: For `CC[C@H](C)C1NC(=O)[C@H](Cc2ccc(O)cc2)NC(=O)[C@@H](N)CSSC[C@@H](C(=O)N2CCC[C@H]2C(=O)N[C@@H](CC(C)C)C(=O)NCC(N)=O)NC(=O)[C@H](CC(N)=O)NC(=O)[C@H](CCC(N)=O)NC1=O` (some centres undefined), which Potency is on record?
Answer: inactive

Question: How did the Potency turn out when `COc1cccc(-n2c(=O)[nH]c3cc(Cl)n(-c4ccc(-c5cccc(OC)c5O)cc4)c3c2=O)c1` was run?
Answer: inactive

Question: For `O=C1COc2c(CCNCCN(C(=O)CCNCCc3ccc(Cl)c(Cl)c3)C3CCCCC3)ccc(O)c2N1`, which Potency is on record?
Answer: inactive

Question: For `Clc1ccc(-c2csc(NN=C3CCCC3)n2)cc1`, which Potency is on record?
Answer: inactive

Question: How did the Potency turn out when `Cc1ccc2c(c1)-c1nc(-c3ccc(Cl)cc3)cc(-c3coc4ccccc4c3=O)c1CO2` was run?
Answer: inactive
